# A selection: hits, their analogues and other compounds. The true share with any hit is near 6%.
# D1 antagonist – Antagonist of Human D 1 Dopamine Receptor: qHTS; D(1A) dopamine receptor (Homo sapiens), P21728; HEK293 TREx D1 cells, calcium flux, dopamine EC80; hits give low values; activity change, negative = inhibition, % at 10 µM; actives 3.2% (n = 360,000); AID 504652, 2011; in the data active = activity change below about -30%; note: % is set by controls: 0 for no effect and ±100 for the full control effect
#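 Allosteric or orthosteric antagonism assessed as attenuation of the calcium response to EC80 dopamine, added 180 s after compound, in induced HEK293 Trex D1 cells loaded with no-wash calcium dye.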
# DRD3 agonist – qHTS of D3 Dopamine Receptor Agonist: qHTS; D3R DiscoveRx beta-arrestin cells, luminescence, 90 min; max activation, %; actives 0.58% (n = 410,000); in the data active = max activation above about 30%; note: 0% is about no effect
# Target sequence (P35462 whole entry, looked up): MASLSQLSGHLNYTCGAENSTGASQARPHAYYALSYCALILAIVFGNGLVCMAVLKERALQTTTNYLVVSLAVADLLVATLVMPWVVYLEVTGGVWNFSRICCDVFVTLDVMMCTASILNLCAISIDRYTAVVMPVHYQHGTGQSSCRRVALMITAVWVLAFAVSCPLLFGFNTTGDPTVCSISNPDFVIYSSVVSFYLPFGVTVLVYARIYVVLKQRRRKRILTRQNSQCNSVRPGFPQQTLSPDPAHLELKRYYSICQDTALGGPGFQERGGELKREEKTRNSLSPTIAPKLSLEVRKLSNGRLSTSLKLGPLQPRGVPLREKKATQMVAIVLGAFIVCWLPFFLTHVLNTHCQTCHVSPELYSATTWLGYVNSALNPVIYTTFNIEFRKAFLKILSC
#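 Agonist-mode cell screen: cells plated at 1500/well and incubated overnight at 37 °C, then exposed to library compounds for 90 min at 37 °C. Detection reagent was added for 30–60 min at room temperature, and luminescence was read.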
# D1 potentiator – Potentiators of Human D1 Dopamine Receptor: qHTS; HEK293 TREx D1 cells, calcium flux, dopamine EC20 potentiation; potentiation, % at 10 µM; actives 0.036% (n = 360,000); in the data active = potentiation above about 30%; note: 0% is about no effect
# Chronic BCR inh – qHTS Assay to Find Inhibitors of Chronic Active B-Cell Receptor Signaling; ABC-DLBCL IkBa-CBG/CBR reporter, luminescence ratio, 4 h; Potency, µM (highest dose often 46.1 µM), without a hit: at the top dose activity change, negative = inhibition, hits mostly inhibitors; actives 0.05% (n = 340,000); AID 493014, 2011; active = well fitted inhibition curve with a large enough effect in the signal ratio, with a control signal flat, not every such curve was filed as active; inconclusive = small, poorly fitted or top-dose-only effect, or effect the other way, or a change in a side signal; the % refers to the signal ratio;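 note: potency is the fitted concentration of half-maximal effect; plate controls were basal doxycycline-induced cells for no effect and cells given 10 µM MG132 for full effect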
#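 Concentration-response series (up to 46 uM) were applied to TMD8 dual-reporter cells for 4 h at 37C with doxycycline. Green/red ratio, after filter-overlap correction, defined %Activity; red signal alone was normalised to basal cells and zero luminescence.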
# DRD3 antagonist – qHTS of D3 Dopamine Receptor Antagonist: qHTS; D(3) dopamine receptor (Homo sapiens), P35462; D3R cells, DiscoveRx beta-arrestin luminescence, antagonist mode; hits give low values; max response, negative = inhibition, %; actives 2.5% (n = 360,000); in the data active = max response below about -50%; inconclusive = no clear call, values can overlap the other calls; note: % is set by controls: 0 for no effect and ±100 for the full control effect
#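 Cells plated overnight at 1500 cells/well, then exposed to library compounds with dopamine controls for 90 minutes at 37 degrees C. DiscoveRx reagent added for 30–60 minutes at room temperature; luminescence read, quantitative HTS format.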
# D1 agonist – Allosteric Agonists of the Human D1 Dopamine Receptor: qHTS. D(1A) dopamine receptor (Homo sapiens), P21728. HEK293 T-REx D1 cells, calcium flux, agonist mode. activation, % at 2 µM. actives 1% (n = 360,000); in the data active = activation above about 30%; note: 0% is about no effect
#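 Agonism was scored from calcium flux recorded over 180 s (1 read/s) after pintool compound addition, following a 10-cycle baseline. Cells were inducible force-coupled HEK293 TREx D1, plated overnight at 30 C and loaded with no-wash calcium dye.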
# The depositor's hits bear a star; ? = inconclusive; / = not tested or not shown.
SMILES,D1 antagonist,DRD3 agonist,D1 potentiator,Chronic BCR inh,DRD3 antagonist,D1 agonist
O=C(Cc1ccc(NC(=O)C2CCN(C(=O)C3CC3)CC2)cc1)Nc1ccc(C(=O)N2CCOCC2)cc1,/,1,/,/,0,/
COc1ccc2c(c1)O[C@H](c1ccc3c(c1)OCO3)[C@@H](OC(=O)N[C@H]1CCCc3ccccc31)C2=O,-57*,54*,-10,1%,1,-2
COc1cc(CCN=Cc2cc(Cl)cc(Cl)c2O)c([N+](=O)[O-])cc1OC,/,-22,/,/,-50*,/
CC(NNC(=S)N1CCN(c2ccccn2)CC1)c1nccc2ccccc12 (configuration not stated),/,-7,/,/,?,/
COc1ccccc1CNS(=O)(=O)c1cc(-c2cc(C)no2)ccc1C,7,2,3,/,/,14
C[C@H](CO)N1C[C@H](C)[C@@H](CN(C)Cc2ccc3c(c2)OCO3)Oc2cc(Br)ccc2S1(=O)=O,/,-11,/,/,-25,/
Cc1cccc(C)c1NC(=O)C(c1ccccc1)N1CCN(c2ccc(C(F)(F)F)cn2)CC1 (configuration not stated),/,3,/,/,-17,/
Cc1cc(Cl)ccc1-n1c(CCC(=O)O)ccc1-c1cccs1,10,1,-1,/,/,0
FC(F)(F)c1ccnc(N2CCN(Cc3cnc(-c4ccccc4)[nH]3)CC2)c1,3,-18,-11,-6%,-77*,10
O=C(C1CCCN(S(=O)(=O)c2ccc(Br)s2)C1)N1CCN(c2ccc(F)cc2)CC1 (configuration not stated),-2,5,-4,/,/,1
CC(C)CCN(CC(=O)NC1CCCC1)C(=O)C(=O)Nc1ccc2c(c1)OCCO2,-7,0,-4,12%,5,4
COc1ccc(CCN(C)C2CCCN(S(=O)(=O)c3ccc(C)cc3)C2)cc1OC (configuration not stated),-37*,-13,-9,-5%,-7,-3
O=C(c1ccc([N+](=O)[O-])o1)N1CCN(c2nc3c(F)cc(F)cc3s2)CC1,-31*,2,-7,19%,0,3
C=C(C)Cn1c(NCCOC)nc2c1c(=O)[nH]c(=O)n2C,-40*,5,4,?,12,-1
CC1CCN(C(=O)C2CCN(S(=O)(=O)c3cccc4nonc34)CC2)CC1,20,-7,-2,8%,-3,3
Cc1oc(-c2ccc(Cl)cc2)nc1CN1CCC(C(=O)NCCCN2CCOCC2)CC1,-23,-16,-6,?,5,3
OCCN1CCN(CCOc2cccc(Cl)c2)CC1,-13,40*,-4,-1%,?,4
O=C(Nc1ccccn1)[C@@H]1CCC(=O)N1C(=O)OCc1ccccc1,-31*,3,-1,-1%,-8,3
O=C(c1cc2c(s1)-c1ccccc1OC2)N1CCc2ccccc2C1,-54*,-4,-8,?,-7,1
Cc1nnn(C23C[C@@H]4C[C@@H](CC(C(=O)N5CCN(c6ccccc6)CC5)(C4)C2)C3)n1,-34*,0,-2,-10%,0,0
O=C(NCc1ccc(F)cc1)c1cc(C2CCCCN2C(=O)OCCF)on1 (configuration not stated),/,5,/,/,6,/
CCCNC(=O)COC(=O)c1cccnc1Nc1ccccc1F,-32*,2,-4,0%,-13,0
O=C1C=CC2(C=C1)O[C@H](Cc1ccccc1)[C@@H](Cc1ccccc1)O2,/,-30,/,/,-109*,/
Cc1ccc(NC(=O)CS(=O)CC(=O)N(c2ccccc2F)C(C)C(=O)NC2CCCC2)cc1 (configuration not stated),16,15,-11,0%,-3,2
O=C(Nc1ccc(O)cc1)/C(=C\C=C\c1ccccc1)NC(=O)c1ccccc1,-32*,5,4,?,3,2
SMILES,D1 antagonist,DRD3 agonist,D1 potentiator,Chronic BCR inh,DRD3 antagonist,D1 agonist
COCCn1c(N)c(Sc2ccc(C)cc2)c(=O)[nH]c1=O,1,-10,0,2%,0,3
CCN1C(=O)c2ccccc2C1Nc1ccc(OCCN2CCCCC2)cc1 (configuration not stated),/,-21,/,/,/,/
O=C1/C(=C/c2ccccn2)COc2ccccc21,-20,-5,1,3%,9,2
C=CCOC(=O)C1=C[C@@H](c2coc3ccccc3c2=O)C[C@@H](OCc2ccc(CO)cc2)O1,-49*,2,-1,?,5,-2
CCSc1nc(=O)n(-c2ccccc2)c(C)c1C(C)=O,0,-9,-4,-13%,?,2
Cc1ccc(C)c(N2CCN(C(=O)Cn3c(=O)c4cccn4c4ccc(F)cc43)CC2)c1,6,-12,-1,/,/,-1
O=C(CCCn1c(=O)c2cccn2c2ccc(F)cc21)NCc1ccc(Cl)cc1,17,2,0,/,/,8
Cc1ccc(Cn2cc(CN3CC(N4CCN(C5CCN(C)CC5)CC4)CS3(=O)=O)nn2)cc1 (configuration not stated),/,4,/,/,0,/
CCn1c2ccccc2c2cc(NC(=O)c3coc(=O)c(Br)c3)ccc21,-32*,/,-5,?,/,15
COc1ccc(Cl)cc1NC(=O)CSc1ccc(-c2sc(C)nc2C)nn1,-18,4,-4,/,/,6
O=C(Nc1cccc([N+](=O)[O-])c1)Nc1cccs1,-35*,-4,-12,17%,-10,24
CN(C(=O)COC(=O)CSc1ccc([N+](=O)[O-])cc1)c1ccccc1,-47*,-9,/,?,-16,12
O=C(CCCc1cccs1)N1CCN(S(=O)(=O)c2ccccc2Br)CC1,-31*,-1,-12,-1%,-2,1
COc1ccc(CCC(C)NCCc2ccc(Cl)cc2Cl)cc1 (configuration not stated),24,-3,-9,?,0,51*
Cc1cccc(C)c1OCCCCn1c(C2CC(=O)N(c3ccc(F)cc3)C2)nc2ccccc21 (configuration not stated),-10,-12,0,/,/,36*
O=C(NC1CCN(Cc2ccccc2)CC1)c1cccc(S(=O)(=O)Nc2ccc(Br)cc2)c1,6,-31,-8,1%,-57*,9

# Bioassay records: PubChem, National Center for Advancing Translational Sciences (NCATS)
